Test results: the supplement of paper PMC9262897, “Low-cost anti-mycobacterial drug discovery using engineered E. coli” (Nature Communications, 2022)
Where a name gives a salt, the structure may show the parent alone. ± gives the standard deviation of the averaged measurements.

System: E. coli TESEC Mtb Alr
Assay: growth (OD600 after 10 h); higher = more growth (less inhibition)
Conditions: compound 0.1 mM
Experimental: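 TESEC Mtb Alr E. coli, or the Alr+ wild-type control, in 384-well plates with Prestwick library compounds at 0.1 mM and 1% DMSO, across arabinose induction levels of 1E3 to 1E7 nM. Growth is read as OD600 after 10 h at 37 °C in triplicate biological replicates.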

[1] = arabinose 1000 nM, raw OD600 reference: median of DMSO wells 0.294, cell-free background 0.041
[2] = arabinose 10000 nM, raw OD600 reference: median of DMSO wells 0.264, cell-free background 0.041
[3] = arabinose 100000 nM, raw OD600 reference: median of DMSO wells 0.201, cell-free background 0.041
[4] = arabinose 1000000 nM, raw OD600 reference: median of DMSO wells 0.193, cell-free background 0.041
[5] = arabinose 10000000 nM, raw OD600 reference: median of DMSO wells 0.146, cell-free background 0.041

Cn1c(NCCN(CCO)CCCc2ccc([N+](=O)[O-])cc2)cc(=O)n(C)c1=O [Nifekalant]
growth [1]: 0.301 ± 0.0034 | growth [2]: 0.248 ± 0.003 | growth [3]: 0.168 ± 0.0095 | growth [4]: 0.144 ± 0.0052 | growth [5]: 0.145 ± 0.002

O=c1[nH]c(=O)n([C@H]2C[C@H](O)[C@@H](CO)O2)cc1F [Floxuridine]
growth [1]: 0.0615 ± 0.0068 | growth [2]: 0.04377 ± 0.00025 | growth [3]: 0.052 ± 0.0014 | growth [4]: 0.0434 ± 0.0004 | growth [5]: 0.05017 ± 0.0005

CCc1c(C)[nH]c2c1C(=O)C(CN1CCOCC1)CC2 (stereo not given) [Molindone hydrochloride]
growth [1]: 0.3135 ± 0.00076 | growth [2]: 0.251 ± 0.011 | growth [3]: 0.202 ± 0.018 | growth [4]: 0.166 ± 0.0061 | growth [5]: 0.1542 ± 0.0015

C#C[C@]1(O)CC[C@H]2[C@@H]3[C@H](C)CC4=C(CCC(=O)C4)[C@H]3CC[C@@]21C [Tibolone]
growth [1]: 0.162 ± 0.017 | growth [2]: 0.155 ± 0.031 | growth [3]: 0.15 ± 0.021 | growth [4]: 0.0695 ± 0.00095 | growth [5]: 0.148 ± 0.0066

CC(C)(C)C(=O)OCOC(=O)[C@@H]1N2C(=O)[C@@H](NC(=O)[C@H](N)c3ccccc3)[C@H]2SC1(C)C [Pivampicillin]
growth [1]: 0.351 ± 0.0076 | growth [2]: 0.285 ± 0.011 | growth [3]: 0.298 ± 0.011 | growth [4]: 0.207 ± 0.02 | growth [5]: 0.203 ± 0.0048

CCOC(=O)O[C@]1(C(=O)COC(=O)CC)CC[C@H]2[C@@H]3CCC4=CC(=O)C=C[C@]4(C)[C@H]3[C@@H](O)C[C@@]21C [Prednicarbate]
growth [1]: 0.268 ± 0.0098 | growth [2]: 0.271 ± 0.0029 | growth [3]: 0.269 ± 0.025 | growth [4]: 0.199 ± 0.012 | growth [5]: 0.174 ± 0.013

CC[C@H](C)C(=O)O[C@H]1CCC=C2C=C[C@H](C)[C@H](CC[C@@H]3C[C@@H](O)CC(=O)O3)[C@H]21 [Mevastatin]
growth [1]: 0.152 ± 0.1 | growth [2]: 0.166 ± 0.08 | growth [3]: 0.134 ± 0.0032 | growth [4]: 0.0515 ± 0.0016 | growth [5]: 0.0677 ± 0.0034

CC1CS(=O)(=O)CCN1/N=C/c1ccc([N+](=O)[O-])o1 (stereo not given) [Nifurtimox]
growth [1]: 0.0539 ± 0.0037 | growth [2]: 0.04127 ± 0.00031 | growth [3]: 0.0564 ± 0.0035 | growth [4]: 0.0414 ± 0.00017 | growth [5]: 0.0554 ± 0.00081
